Screening data from PubChem.
Compounds with a hit are over-represented: about 2.7% of the library has one in this group of screens.
PAX8 inh HTS = inhibitors of PAX8 transcriptional activity in RMG-I cells. inhibition, % at 12.6 µM. RMG-I TPO-luciferase reporter, SteadyGlo, 24 h. 360,000 tested, 1.2% active;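 active = mean replicate inhibition at least 60% with every replicate also reaching 60%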;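 note: luciferase light reporting Pax8 driven TPO promoter activity; plate controls were median of neutral control wells for no effect and mitoxantrone controls for full effect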
PGC1a acetyl inh = PGC1a acetylation modulation, inhibitor mode | 350,000 tested, 0.17% active | inhibition, % at 15.6 µM | U2OS PGC1a acetylation, AlphaScreen anti-acetyl-lysine; with virally co-expressed GCN5 acetyltransferase;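 active = every replicate shows inhibition of at least 40%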;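 note: 0% = neutral control wells and 100% = positive control wells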
EWS-Fli block = EWS/Fli transcriptional activity inhibition. A673 NR0B1-luciferase reporter, viability-normalised. inhibition, % at 12.6 µM. 350,000 tested, 0.67% active. AID 651661;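 active = mean inhibition of at least 50% after viability correction, with every replicate also passing that limit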;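 note: firefly luciferase signal divided by Alamar Blue viability fluorescence both relative to DMSO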
CFTR F508del cor = CFTR F508del correction in bronchial cells; CFBE cells, YFP halide quenching; stimulated with forskolin plus potentiator P3; % fluorescence drop versus neutral controls; AID 720511; 350,000 tested, 0.36% active; activity (quench increase), % at 7.58 µM;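 active = mean added fluorescence quench of at least 8% versus neutral control, with both replicates also reaching 8%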;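 note: cells transiently co-express mutant CFTR-F508del with the halide-sensitive YFP; corrector assay measuring rescue of mutant channel to the surface after 24 h compound exposure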
INS-1E GSIS act = primary screen for activators of insulin secretion dependent on glucose, INS-1E cells, GLuc reporter luminescence | INS-1E GLuc reporter insulin secretion, 2-3 h | activation, % at 16.6 µM | 370,000 tested, 0.61% active | AID 743287;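 active = lowest replicate activation of at least 40%, so every replicate reaches that level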;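 note: 0% = median of neutral control wells and 100% = median of IBMX positive control wells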
Env fusion inh = inhibitors of HIV Env-mediated cell fusion; inhibition, % at 12.3 µM; HeLa-JRFL Env/CEM21 cell fusion, luciferase; AID 651610; 360,000 tested, 1.1% active;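 active = mean replicate inhibition score of at least 50 and every replicate individually at or above 50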;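 note: 0% = plate neutral controls and 100% = maraviroc near 300 nM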
* hit, by the source's call; ? = inconclusive; . = no result shown; [ ] = dose if it differs, or a comment.

SMILES	PAX8 inh HTS	PGC1a acetyl inh	EWS-Fli block	CFTR F508del cor	INS-1E GSIS act	Env fusion inh
COc1cccc2c1C(=O)c1c(O)c3c(c(O)c1C2=O)C[C@@](O)(C(=O)CO)C[C@@H]3OC1CC(N)C(O)C(C)O1 (stereo not given in full)	81*	-7	10	14*	.	-201
CC(C)C(=O)Nc1ccc2c(c1)C(=O)N(C)[C@@H]1CC[C@H](CC(=O)O)O[C@H]1CO2	-16	6	-8	-3	6	10[16.7 µM]
CCS(=O)(=O)N1CC2(CN(C(=O)NC(C)C)[C@H](CO)c3c2c2ccc(OC)cc2n3C)C1	.	.	.	.	7	.
COc1ccccc1OCCNS(=O)(=O)c1ccc2oc3ccccc3c2c1	26	.	-4	.	-6	58*
CC(C)NC(=O)C1(C)CCN1Cc1ccc(-c2ccccc2)cc1 (stereo not given)	19	.	15	0	3	57*
COc1ccc(CCC(C)NCc2cc(OC)cc(OC)c2)cc1 (stereo not given)	-33	-18	5	1	-6	71*
CCCC#Cc1ccc2c(c1)[C@@H]1[C@@H](CCN1S(=O)(=O)c1cccc(F)c1)[C@@H](CO)N2C	67*	4	14	1	5	.
CC(C)NC(=O)Nc1ccc2c(c1)C(=O)N([C@@H](C)CO)C[C@@H](C)[C@@H](CN(C)Cc1ccc(Cl)c(Cl)c1)OCCCC[C@@H](C)O2	22	5	3	2	-25	25[16.7 µM]
Cc1nc2ccccc2c(=O)n1NC(=O)c1c(O)c2c(n(CC(C)C)c1=O)CCCC2	.	13	.	.	.	11
C[C@@H]1CCCCO[C@H](CN(C)Cc2ccc3c(c2)OCO3)[C@@H](C)CN([C@@H](C)CO)C(=O)c2cc(NC(=O)Nc3ccc(C(F)(F)F)cc3)ccc2O1	101*	53*	69*	-6	.	?
C[C@@H]1CCCCO[C@@H](CN(C)Cc2ccc(C(F)(F)F)cc2)[C@@H](C)CN([C@H](C)CO)C(=O)c2cc(NS(=O)(=O)c3ccccc3)ccc2O1	16	17	-15	1	-10	5[16.7 µM]
Oc1ccc(/C=N\Nc2cc(N3CCOCC3)nc(N3CCOCC3)n2)c(O)c1	87*	-3	-4	-2	8	.
COc1ccc(NC(=O)c2csc(C)c2)cc1OC	-42	7	.	-4	57*	22
C[C@@H]1CN([C@H](C)CO)C(=O)Cc2cc(NC(=O)Nc3ccc(F)cc3)ccc2O[C@H]1CN(C)C(=O)Nc1ccc(C(F)(F)F)cc1	80*	2	27	2	-15	-6[16.7 µM]
COc1ccccc1-c1cnc2c(c1)C(=O)N([C@@H](C)CO)C[C@H](C)[C@H](CN(C)Cc1cccc(F)c1)O2	.	5	-2	-1	-16	13[16.7 µM]
C[C@H]1CN([C@@H](C)CO)C(=O)c2cc(NC(=O)CCCCCC(=O)Nc3ccccc3N)ccc2O[C@@H]1CN(C)S(=O)(=O)c1ccc(F)cc1	-19	-5	-11	1	13	.
C[C@@H]1CN([C@H](C)CO)C(=O)Cc2cc(NC(=O)CCN3CCOCC3)ccc2O[C@@H]1CN(C)Cc1ccc(Cl)c(Cl)c1	2	0	2	2	4	.
CC(C)[C@@H]1COCc2cn(nn2)CC[C@H](Cc2ccccc2)C(=O)N1	-13	.	-5	.	-1	5[16.7 µM]
O=C(NCc1ccccc1)C1(C(F)(F)F)C/C(=C/CCO)CCCO1 (stereo not given)	5	.	-13	1	-1	-27
COc1ccc([C@@H]2[C@@H]3C(=O)N(C(C)(C)C)C(=O)[C@@H]3[C@]3(Cc4ccc(Cl)cc4)C(=O)N(c4cccc(C)c4)C(=O)N23)cc1	26	8	0	2	-17	90*
Cc1noc(C)c1S(=O)(=O)N(C)C[C@H]1OCCCC[C@@H](C)Oc2ccc(NS(=O)(=O)c3ccc(Cl)cc3)cc2C(=O)N([C@@H](C)CO)C[C@H]1C	76*	-30	9	1	-23	10[16.7 µM]
O=[N+]([O-])c1cccc(COc2ccccc2CN2CCOCC2)c1	9	-9	5	-1	-2	56*
CCCNC(=O)C[C@@H]1CC[C@@H]2[C@H](COC[C@H](O)CN2C(=O)c2cccnc2)O1	-19	0	-8	-1	6	-9[16.7 µM]
COc1ccc(OCC(=O)N/N=C/C=C/c2ccccc2)cc1	-12	-6	0	9.0*	16	10
Cc1ccc(-c2nn(-c3ccccc3)cc2C(=O)N2CCN(c3ccccn3)CC2)cc1	8	.	-11	15*	-17	5
SMILES	PAX8 inh HTS	PGC1a acetyl inh	EWS-Fli block	CFTR F508del cor	INS-1E GSIS act	Env fusion inh
COc1cc(-c2noc(C)c2-c2ccc(N(C)C)nc2)cc(OC)c1OC	74*	.	61*	3	-2	-228
COc1cccc(/C=N/Nc2ncccc2[N+](=O)[O-])c1OC	35	11	66*	1	.	?
Cc1cc(N/N=C(/CCC(=O)O)C(=O)O)nc2ccccc12	-11	.	18	-1	-4	-2
CCSc1ccc([C@@H]2[C@@H]3C(=O)N(CC)C(=O)[C@@H]3[C@]3(C(=O)OC)CCCCN23)cc1	0	-3	3	-2	.	63*
CCCNC(=O)C[C@H]1CC[C@H]2[C@@H](COc3ccc(NC(=O)c4ccccc4)cc3C(=O)N2C)O1	-1	-1	-1	3	-5	-1[16.7 µM]
CC(C)=CCC/C(C)=C/CNC(=O)C[C@H]1C[C@H](C(=O)N2CCOCC2)[C@@]2(C)c3[nH]c4ccc(Cl)cc4c3CCN2C1=O	104*	-2	36	2	-22	8
CCOc1ccc(C(=O)Nc2ccccc2-c2ccccc2)cc1Cl	.	-6	.	.	-28	-48
CC(C)CC#Cc1ccc2c(c1)O[C@@H](CN(C)S(=O)(=O)c1ccc(F)cc1)[C@H](C)CN([C@@H](C)CO)S2(=O)=O	81*	8	27	1	-7	60*[16.7 µM]
OC(c1cc(-c2ccc(C(F)(F)F)cc2)nc(C(F)(F)F)c1)C1CCCCN1 (stereo not given)	88*	-38	35	-3	-29	2
COc1ccc(S(=O)(=O)N2CCCCCC2)cc1NC(=O)c1c2c(nc3ccccc13)CCN(Cc1ccccc1)C2	20	-6	.	.	-40	65*
CC(C)NC(=O)Nc1ccc2c(c1)CC(=O)N([C@@H](C)CO)C[C@H](C)[C@@H](CN(C)S(=O)(=O)c1cccs1)O2	22	0	-6	-2	18	-4[16.7 µM]
CCCCCCc1nc2ccccc2c(=O)n1NC(=O)c1c(O)c2c(n(CC(C)C)c1=O)CCCC2	.	-1	.	.	.	73*
CCOc1ccc(NC(=O)c2ccccc2NC(=O)CNC2CCCC(C)C2C)cc1 (stereo not given)	3	-2	-12	11*	-3	.
O=c1c2ccccc2nc(-c2ccco2)n1Cc1ccccc1	.	12	.	.	64*	-51
CC1(C)Cc2c(c(-c3ccco3)nc3n[nH]c(N)c23)CO1	.	12	.	.	56*	.
CC(SCc1ccccc1)C(=O)N/N=C/c1ccc2c(c1)OCO2 (stereo not given)	.	-4	.	.	.	.
CO[C@@H]1CN(C)C(=O)c2cc(NC(=O)c3cc(C)on3)ccc2OC[C@H](C)N(C(C)=O)C[C@@H]1C	.	9	-5	0	14	.
COc1ccc(S(=O)(=O)Nc2ccc3c(c2)CC(=O)N([C@H](C)CO)C[C@H](C)[C@H](CN(C)S(=O)(=O)c2ccc(F)cc2)O3)cc1	8	7	11	-2	-6	91*[16.7 µM]
C[C@@H]1CCCCO[C@@H](CN(C)Cc2ccc3c(c2)OCO3)[C@@H](C)CN([C@H](C)CO)C(=O)c2cc(NC(=O)Nc3ccc(C(F)(F)F)cc3)ccc2O1	35	5	-6	-1	-18	5[16.7 µM]
COc1cccc(-c2ccc3c(c2)[C@@H]2[C@@H](CCN2S(=O)(=O)c2cccc(OC)c2)[C@H](CO)N3)c1	73*	-14	0	0	2	.
COc1ccc(-c2c(C)nn3c(N4CCN(Cc5ccccc5)CC4)cc(C)nc23)cc1OC	12	1	8	-6	-6	26
